An excerpt weighted towards active compounds, which were near 0.89% of everything screened.
BJeLR viab HTS: BJeLR cell viability reduction; BJeLR fibroblasts viability, CellTiterGlo ATP luminescence, 48 h; HRASV12, hTERT and SV40 LT/ST transformed; viability loss activity score, % (no concentration beside the values); actives 0.64% (n = 30,000); AID 2275; in the data active = viability loss activity score above about 50%;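 note: higher score means fewer live cells and less ATP luminescence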
A1 inhib: A1 inhibition; MEF A1-2A-BIM cells, caspase-Glo luminescence, 3 h; percent of clofoctol signal, DMSO as zero; caspase activation, % (no concentration beside the values); actives 0.51% (n = 21,000);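 active = most replicate scores above 10, or exactly half above 10 with mean activity above 10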;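 note: effector caspase 3 and 7 activity cleaving a DEVD luciferin substrate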
* = called active by the depositor; x = no result given.

SMILES	BJeLR viab HTS	A1 inhib
COc1cc2ncnc(Nc3cccc(O)c3)c2cc1OC	-4.2	11.7*
CCn1c(=O)cc(N2CCN(c3ccccc3)CC2)[nH]c1=O	-8.8	-0.7
C=C1C(=O)O[C@@H]2C3C(=C(C)[C@@H](O)[C@@H](OC(=O)/C(=C/C)COC(C)=O)[C@@H]12)C(=O)[C@H]1O[C@@]31C (stereo not given in full)	89.7*	0.9
CCCOc1cccc(C(=O)Nc2ccc(C(=O)OC)cc2)c1	2.7	-1.1
O=C(CSc1ccc(F)cc1Cl)C12CC3CC(CC(C3)C1)C2	-2.6	0.5
O=C(NCc1cccnc1)/C(=C\c1ccc(Br)cc1)S(=O)(=O)c1ccccc1	6.8	1.0
O=C(/C=C/c1ccccc1)O[C@@H]1C[C@@](O)(C(=O)O)C[C@@H](O)[C@@H]1O	0.3	-0.3
C[C@@H]1CN([C@@H](C)CO)C(=O)c2cccc(NC(=O)NC3CCCCC3)c2O[C@H]1CN(C)C(=O)Nc1ccccc1	8.3	x
Cc1ccc(-c2nc(Nc3ccc(C)c(Cl)c3)sc2CC(=O)O)cc1	3.1	x
Cc1ccc(C(=O)Nc2cccc(-c3nc4ccccc4o3)c2)cc1	-1.4	-0.1
CN1CCN(c2ccccc2NS(=O)(=O)c2ccc3c(c2)SCC(=O)N3)CC1	0.3	-5.8
COc1ccc(CN2CCC(N(C)Cc3ccccc3)CC2)cc1	0.9	x
Cn1cnc([N+](=O)[O-])c1Sc1ncnc2nc[nH]c12	87.6*	-0.6
Cc1ccc(-c2nn(-c3ccccc3)cc2/C=N/O)cc1	3.7	0.1
CC(=O)Nc1ccc(OCC(O)CNC(C)C)cc1 (stereo not given)	4.4	0.0
COc1cc([C@@H]2c3cc4c(cc3[C@@H](O[C@@H]3O[C@@H]5CO[C@@H](C)O[C@H]5[C@H](O)[C@H]3O)[C@H]3COC(=O)[C@H]23)OCO4)cc(OC)c1O	15.1	0.1
C=CCN1C(=O)/C(=C2\SC(=Nc3ccccc3)N(c3ccccc3)C2=O)c2ccccc21	6.0	-0.6
C[C@@H]1CN([C@@H](C)CO)C(=O)c2cc(NC(=O)Nc3ccc4c(c3)OCO4)ccc2O[C@@H]1CN(C)Cc1ccc(Cl)c(Cl)c1	-8.5	-0.6
COC(=O)/C=C1/NCC(OC(=O)c2ccc(C(C)(C)C)cc2)CNC1=O (stereo not given)	1.3	-0.8
O=C(NCC1CCCO1)c1ccc2c(c1)sc1nc(-c3ccccc3)cn12 (stereo not given)	1.0	-1.1
CC12CCC(C(=O)N3NC(=O)[C@@H](c4ccccc4)[C@@H]3c3ccccc3)(OC1=O)C2(C)C (stereo not given in full)	3.0	0.3
Cc1ccc(NC(=O)CSc2nc3c(sc4ccccc43)c(=O)n2CC2CCCO2)cc1C (stereo not given)	1.4	33.3*
O=C(COc1ccc(Cl)cc1)CC(=O)c1ccc(Cl)cc1	0.5	0.1
O=C(Nc1cccc(Cl)c1)c1ccc(CS(=O)c2ccc(Cl)cc2)o1 (stereo not given)	-6.5	0.7
O=C1Nc2ccccc2/C1=C/C(=O)c1ccc(Cl)cc1	64.7*	65.2*
SMILES	BJeLR viab HTS	A1 inhib
C=C(C)C(=O)O[C@H]1CC(=C)C2C[C@H](O)[C@](O)(CO)C2[C@H]2OC(=O)C(=C)[C@H]12 (stereo not given in full)	-11.2	0.4
Cc1c(C(=O)N2CCC(C)CC2)sc2nc(-c3ccc(F)cc3)cn12	5.7	x
CC(C)c1c(O)ccc2c1CCC1C(C)(C)CCC[C@]21C (stereo not given in full)	5.3	43.1*
O=C(O[C@H]1[C@H](Oc2ccccc2COC(=O)C2(O)C=CCCC2=O)O[C@H](CO)[C@@H](O)[C@@H]1O)c1ccccc1 (stereo not given in full)	57.7*	0.1
COc1ccccc1C1CCN(S(=O)(=O)c2ccc(-c3csc(C)n3)s2)CC1	5.2	0.1
Cc1cc(C)cc(NC(=O)CN2C=NS(=O)(=O)c3ccccc32)c1	2.5	0.8
C=C(C(=O)O[C@H]1C[C@]2(C)C(C(C=O)CC[C@H]2O)[C@H]2OC(=O)C(=C)[C@H]12)C(O)CO (stereo not given in full)	-2.3	0.2
Cc1cc(C)cc(NC(=O)CN2C(=O)CCc3ccccc32)c1	0.3	10.9*
O=C(c1ccccc1NS(=O)(=O)c1ccccc1)N1CCCC1	6.3	0.4
O=C(Cn1ncc2c3ccccc3n(Cc3ccccc3)c2c1=O)NC1CC1	0.9	-0.8
O=C(Nc1cccc(Br)c1)c1cccc2c1C(=O)c1ccccc1-2	0.8	26.3*
CNC(=O)c1c(-c2ccccc2)c2cc(OC)ccc2n1CCN(C)C	3.0	0.1
COC(=O)Cn1c(Cl)nc2c1c(=O)n(C)c(=O)n2C	0.7	0.0
COc1cc([C@@H]2c3cc4c(cc3[C@H](O)[C@H]3COC(=O)[C@H]23)OCO4)cc(OC)c1OC	54.2*	2.4
COC(=O)Cn1c(=O)c2c(nc3n2CCN3c2ccccc2)n(C)c1=O	-3.2	36.5*
Cc1cc(NC(=O)C2C(=O)c3ccccc3S(=O)(=O)N2C)no1 (stereo not given)	1.6	0.4
O=C1C=CC(=O)N1c1ccccc1	126.9*	-4.7
Cc1cc(Oc2nc3cc(Cl)ccc3s2)c2cc(Cl)ccc2n1	-3.8	0.5
CNS(=O)(=O)c1ccc2oc3ccc(S(=O)(=O)NC)cc3c2c1	0.8	0.0
Cc1ccc2nc(S/C=C/C(=O)c3ccccc3)[nH]c2c1	71.8*	4.8
C[C@H](CO)N1C[C@H](C)[C@H](CN(C)Cc2ccncc2)Oc2ccc(NC(=O)Cc3ccccc3)cc2C1=O	4.5	0.6
COc1ccccc1CC(=O)Nc1ccc(-c2nc3ccccc3[nH]2)cc1	23.1	28.6*
CCc1ccc2nc(Nc3nc4ccccc4c(=O)[nH]3)nc(C)c2c1	87.2*	-3.8
CC(C)NC(=O)N(C)C[C@@H]1Oc2ccc(NC(=O)CCC(F)(F)F)cc2C(=O)N([C@H](C)CO)C[C@H]1C	-1.9	-0.3
CCC(C)NC(=O)Cn1c(=O)n(CCc2ccccc2)c(=O)c2c3c(sc21)CCCC3 (stereo not given)	9.1	x
SMILES	BJeLR viab HTS	A1 inhib
NS(=O)(=O)c1ccc(CCNc2nc3c(-c4ccc(Cl)cc4)nnn3c3ccccc23)cc1	1.4	-0.2
COc1cccc2c1C(=O)c1ccc3c(c1C2=O)C(=O)CC(C)(O)C3 (stereo not given)	0.0	-1.1
COc1nc(NCCc2ccc(OC)c(OC)c2)nc(Nc2ccc(Cl)cc2)n1	-5.0	-0.2
C[C@H](CO)N1C[C@H](C)[C@H](CN(C)Cc2ccc(Cl)c(Cl)c2)Oc2c(NC(=O)Nc3cccc4ccccc34)cccc2C1=O	1.3	x
O=C1Cc2c([nH]c3ccc([N+](=O)[O-])cc23)-c2ccccc2N1	37.8	10.0*
CC1=NNC(=O)/C1=C\c1cn(-c2ccccc2)nc1-c1ccc(F)cc1	88.4*	95.8*
Cc1noc(C)c1S(=O)(=O)Nc1ccc2c(c1)C(=O)N([C@H](C)CO)C[C@@H](C)[C@@H](CN(C)S(=O)(=O)c1ccccc1)O2	5.6	1.1
Cc1cc(-c2c(C(=O)Sc3ccccc3)c(C)nn2-c2ccccc2)no1	0.5	-0.4
Cc1nc(-c2ccc(S(=O)(=O)N3CCCc4ccccc43)s2)cs1	56.1*	-0.1
